Experimental data taken from PMC8222333, “AsCas12a ultra nuclease facilitates the rapid generation of therapeutic cell medicines”.

B1: TACT (dsDNA)
DNA 1: GCTATCTAGTGCTCAGTACGCACTGTACTAGGAAACTTCTGGCAGGACCAGGTCATGAGATCGGAAGAGCACACGTCTGAACTCCAGTCA
DNA 2: TGACTGGAGTTCAGACGTGTGCTCTTCCGATCTCATGACCTGGTCCTGCCAGAAGTTTCCTAGTACAGTGCGTACTGAGCACTAGATAGC
RNA: AAUUUCUACUCUUGUAGAUAGGAAACUUCUGGCAGGACC
B2: AAGT (dsDNA)
DNA 1: GCTATCTAGTGCTCAGTACGCACTGAAGTAGGAAACTTCTGGCAGGACCAGGTCATGAGATCGGAAGAGCACACGTCTGAACTCCAGTCA
DNA 2: TGACTGGAGTTCAGACGTGTGCTCTTCCGATCTCATGACCTGGTCCTGCCAGAAGTTTCCTACTTCAGTGCGTACTGAGCACTAGATAGC
RNA: AAUUUCUACUCUUGUAGAUAGGAAACUUCUGGCAGGACC
B3: AAGG (dsDNA)
DNA 1: GCTATCTAGTGCTCAGTACGCACTGAAGGAGGAAACTTCTGGCAGGACCAGGTCATGAGATCGGAAGAGCACACGTCTGAACTCCAGTCA
DNA 2: TGACTGGAGTTCAGACGTGTGCTCTTCCGATCTCATGACCTGGTCCTGCCAGAAGTTTCCTCCTTCAGTGCGTACTGAGCACTAGATAGC
RNA: AAUUUCUACUCUUGUAGAUAGGAAACUUCUGGCAGGACC
B4: AAAC (dsDNA)
DNA 1: GCTATCTAGTGCTCAGTACGCACTGAAACAGGAAACTTCTGGCAGGACCAGGTCATGAGATCGGAAGAGCACACGTCTGAACTCCAGTCA
DNA 2: TGACTGGAGTTCAGACGTGTGCTCTTCCGATCTCATGACCTGGTCCTGCCAGAAGTTTCCTGTTTCAGTGCGTACTGAGCACTAGATAGC
RNA: AAUUUCUACUCUUGUAGAUAGGAAACUUCUGGCAGGACC
B5: AACA (dsDNA)
DNA 1: GCTATCTAGTGCTCAGTACGCACTGAACAAGGAAACTTCTGGCAGGACCAGGTCATGAGATCGGAAGAGCACACGTCTGAACTCCAGTCA
DNA 2: TGACTGGAGTTCAGACGTGTGCTCTTCCGATCTCATGACCTGGTCCTGCCAGAAGTTTCCTTGTTCAGTGCGTACTGAGCACTAGATAGC
RNA: AAUUUCUACUCUUGUAGAUAGGAAACUUCUGGCAGGACC
B6: AACT (dsDNA)
DNA 1: GCTATCTAGTGCTCAGTACGCACTGAACTAGGAAACTTCTGGCAGGACCAGGTCATGAGATCGGAAGAGCACACGTCTGAACTCCAGTCA
DNA 2: TGACTGGAGTTCAGACGTGTGCTCTTCCGATCTCATGACCTGGTCCTGCCAGAAGTTTCCTAGTTCAGTGCGTACTGAGCACTAGATAGC
RNA: AAUUUCUACUCUUGUAGAUAGGAAACUUCUGGCAGGACC
B7: TGCA (dsDNA)
DNA 1: GCTATCTAGTGCTCAGTACGCACTGTGCAAGGAAACTTCTGGCAGGACCAGGTCATGAGATCGGAAGAGCACACGTCTGAACTCCAGTCA
DNA 2: TGACTGGAGTTCAGACGTGTGCTCTTCCGATCTCATGACCTGGTCCTGCCAGAAGTTTCCTTGCACAGTGCGTACTGAGCACTAGATAGC
RNA: AAUUUCUACUCUUGUAGAUAGGAAACUUCUGGCAGGACC
B8: AACC (dsDNA)
DNA 1: GCTATCTAGTGCTCAGTACGCACTGAACCAGGAAACTTCTGGCAGGACCAGGTCATGAGATCGGAAGAGCACACGTCTGAACTCCAGTCA
DNA 2: TGACTGGAGTTCAGACGTGTGCTCTTCCGATCTCATGACCTGGTCCTGCCAGAAGTTTCCTGGTTCAGTGCGTACTGAGCACTAGATAGC
RNA: AAUUUCUACUCUUGUAGAUAGGAAACUUCUGGCAGGACC
B9: TGCC (dsDNA)
DNA 1: GCTATCTAGTGCTCAGTACGCACTGTGCCAGGAAACTTCTGGCAGGACCAGGTCATGAGATCGGAAGAGCACACGTCTGAACTCCAGTCA
DNA 2: TGACTGGAGTTCAGACGTGTGCTCTTCCGATCTCATGACCTGGTCCTGCCAGAAGTTTCCTGGCACAGTGCGTACTGAGCACTAGATAGC
RNA: AAUUUCUACUCUUGUAGAUAGGAAACUUCUGGCAGGACC
B10: ACAA (dsDNA)
DNA 1: GCTATCTAGTGCTCAGTACGCACTGACAAAGGAAACTTCTGGCAGGACCAGGTCATGAGATCGGAAGAGCACACGTCTGAACTCCAGTCA
DNA 2: TGACTGGAGTTCAGACGTGTGCTCTTCCGATCTCATGACCTGGTCCTGCCAGAAGTTTCCTTTGTCAGTGCGTACTGAGCACTAGATAGC
RNA: AAUUUCUACUCUUGUAGAUAGGAAACUUCUGGCAGGACC
B11: TCGG (dsDNA)
DNA 1: GCTATCTAGTGCTCAGTACGCACTGTCGGAGGAAACTTCTGGCAGGACCAGGTCATGAGATCGGAAGAGCACACGTCTGAACTCCAGTCA
DNA 2: TGACTGGAGTTCAGACGTGTGCTCTTCCGATCTCATGACCTGGTCCTGCCAGAAGTTTCCTCCGACAGTGCGTACTGAGCACTAGATAGC
RNA: AAUUUCUACUCUUGUAGAUAGGAAACUUCUGGCAGGACC
B12: AAAG (dsDNA)
DNA 1: GCTATCTAGTGCTCAGTACGCACTGAAAGAGGAAACTTCTGGCAGGACCAGGTCATGAGATCGGAAGAGCACACGTCTGAACTCCAGTCA
DNA 2: TGACTGGAGTTCAGACGTGTGCTCTTCCGATCTCATGACCTGGTCCTGCCAGAAGTTTCCTCTTTCAGTGCGTACTGAGCACTAGATAGC
RNA: AAUUUCUACUCUUGUAGAUAGGAAACUUCUGGCAGGACC
B13: AAGA (dsDNA)
DNA 1: GCTATCTAGTGCTCAGTACGCACTGAAGAAGGAAACTTCTGGCAGGACCAGGTCATGAGATCGGAAGAGCACACGTCTGAACTCCAGTCA
DNA 2: TGACTGGAGTTCAGACGTGTGCTCTTCCGATCTCATGACCTGGTCCTGCCAGAAGTTTCCTTCTTCAGTGCGTACTGAGCACTAGATAGC
RNA: AAUUUCUACUCUUGUAGAUAGGAAACUUCUGGCAGGACC
B14: AACG (dsDNA)
DNA 1: GCTATCTAGTGCTCAGTACGCACTGAACGAGGAAACTTCTGGCAGGACCAGGTCATGAGATCGGAAGAGCACACGTCTGAACTCCAGTCA
DNA 2: TGACTGGAGTTCAGACGTGTGCTCTTCCGATCTCATGACCTGGTCCTGCCAGAAGTTTCCTCGTTCAGTGCGTACTGAGCACTAGATAGC
RNA: AAUUUCUACUCUUGUAGAUAGGAAACUUCUGGCAGGACC
B15: ACAC (dsDNA)
DNA 1: GCTATCTAGTGCTCAGTACGCACTGACACAGGAAACTTCTGGCAGGACCAGGTCATGAGATCGGAAGAGCACACGTCTGAACTCCAGTCA
DNA 2: TGACTGGAGTTCAGACGTGTGCTCTTCCGATCTCATGACCTGGTCCTGCCAGAAGTTTCCTGTGTCAGTGCGTACTGAGCACTAGATAGC
RNA: AAUUUCUACUCUUGUAGAUAGGAAACUUCUGGCAGGACC
B16: AAAA (dsDNA)
DNA 1: GCTATCTAGTGCTCAGTACGCACTGAAAAAGGAAACTTCTGGCAGGACCAGGTCATGAGATCGGAAGAGCACACGTCTGAACTCCAGTCA
DNA 2: TGACTGGAGTTCAGACGTGTGCTCTTCCGATCTCATGACCTGGTCCTGCCAGAAGTTTCCTTTTTCAGTGCGTACTGAGCACTAGATAGC
RNA: AAUUUCUACUCUUGUAGAUAGGAAACUUCUGGCAGGACC

target: dAsCas12a E174R (Acidaminococcus sp., UniProt U2UMQ6 1-1307, E174R;D908A;E993A;D1235A); experiment: Spec-seq (native PAGE EMSA with sequencing of bound and unbound); 25 mM Tris-HCl pH 7.4, 150 mM KCl, 5 mM MgCl2, 10% glycerol, 1 mM DTT, 40 ng/uL salmon sperm DNA; 400 nM Cas12a, 480 nM crRNA, 50 nM library, 37 C 1 h; native PAGE at room temperature; high values mean tight binding; conditions: protein: recombinant
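Note: relative affinity from the bound to unbound sequence frequency ratio in Spec-seq.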

| Binder | binding signal |
| --- | --- |
| B1 | -8.98 lnKA |
| B7 | -8.93 lnKA |
| B9 | -8.73 lnKA |
| B11 | -8.87 lnKA |

target: dAsCas12a S542R (Acidaminococcus sp., UniProt U2UMQ6 1-1307, S542R;D908A;E993A;D1235A); experiment: as above; conditions: protein: recombinant

| Binder | binding signal |
| --- | --- |
| B1 | -7.99 lnKA |
| B2 | -8.46 lnKA |
| B3 | -8.67 lnKA |
| B4 | -8.48 lnKA |
| B5 | -8.12 lnKA |
| B6 | -8.54 lnKA |
| B7 | -8.02 lnKA |
| B8 | -7.9 lnKA |
| B9 | -7.76 lnKA |
| B10 | -8.6 lnKA |
| B11 | -8.02 lnKA |
| B12 | -8.45 lnKA |
| B13 | -8.52 lnKA |
| B14 | -8.29 lnKA |
| B15 | -8.48 lnKA |
| B16 | -8.41 lnKA |

target: d-enCas12a (Acidaminococcus sp., UniProt U2UMQ6 1-1307, E174R;S542R;K548R;D908A;E993A;D1235A); experiment: as above; conditions: protein: recombinant

| Binder | binding signal |
| --- | --- |
| B1 | -2.8 lnKA |
| B2 | -5.71 lnKA |
| B3 | -5.8 lnKA |
| B4 | -5.25 lnKA |
| B5 | -2.72 lnKA |
| B6 | -4.69 lnKA |
| B7 | -2 lnKA |
| B8 | -2.33 lnKA |
| B9 | -1.44 lnKA |
| B10 | -5.98 lnKA |
| B11 | -5.8 lnKA |
| B12 | -5.7 lnKA |
| B13 | -5.74 lnKA |
| B14 | -4.8 lnKA |
| B15 | -5.72 lnKA |
| B16 | -5.66 lnKA |

target: d-enCas12a-Ultra (Acidaminococcus sp., UniProt U2UMQ6 1-1307, E174R;S542R;K548R;M537R;F870L;D908A;E993A;D1235A); experiment: as above; conditions: protein: recombinant

| Binder | binding signal |
| --- | --- |
| B1 | -0.733 lnKA |
| B2 | -3.41 lnKA |
| B3 | -3.49 lnKA |
| B4 | -2.57 lnKA |
| B5 | -0.706 lnKA |
| B6 | -1.81 lnKA |
| B7 | -0.483 lnKA |
| B8 | -0.621 lnKA |
| B9 | -0.407 lnKA |
| B10 | -3.44 lnKA |
| B11 | -3.45 lnKA |
| B12 | -3.44 lnKA |
| B13 | -3.38 lnKA |
| B14 | -2.04 lnKA |
| B15 | -3.38 lnKA |
| B16 | -3.17 lnKA |
